For 40 compounds, outcome and AC50 results are on record in PubChem BioAssay (EPA / NIEHS).

Active and inactive are the calls of the source. How the source made its calls: active means hit-call score of the fitted dose curve at least 0.9, where 1 is the maximum; inactive means score below 0.9.

This assay is described as follows: APR_HepG2_CellLoss_24hr: Apredica 24-hour HepG2 Assay for Cell Loss (AID 2282908).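 On AC50: fit in both directions so a hit may be cell loss or gain.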 To be noted: high-content imaging. The method, then: APR_HepG2_24hr is a cell-based, multiplexed-readout assay that uses HepG2, a human liver cell line, with measurements taken at 24 hours after chemical dosing in a 384-well plate.APR_HepG2_CellLoss_24hr is one of 10 assay component(s) measured or calculated from the APR_HepG2_24hr assay. It is designed to make measurements of cell number, a form of viability reporter, as detected with fluorescence intensity signals by HCS Fluorescent Imaging technology.Data from the assay component APR_HepG2_CellLoss_24hr was analyzed into 1 assay endpoint. This assay endpoint, APR_HepG2_CellLoss_24hr, was analyzed with bidirectional fitting relative to DMSO as the negative control and baseline of activity. Using a type of viability reporter, measures of all nuclear dna for gain or loss-of-signal activity can be used to understand the viability at the cellular-level. Furthermore, this assay endpoint can be referred to as a secondary readout, because this assay has produced multiple assay endpoints where this one serves a viability function. To generalize the intended target to other relatable targets, this assay endpoint is annotated to the cell cycle intended target family, where the subfamily is proliferation.
Cells were treated with dimethyl sulfoxide (DMSO) as a solvent control at a final concentration of 0.5% v/v or with compounds in DMSO with a resulting final DMSO concentration of 0.5% v/v. Compound treatment was done at concentrations of 0.39, 0.78, 1.56, 3.12, 6.24, 12.5, 25, 50, 100, and 200 uM in duplicate on each plate. Cells were treated with compounds for 1, 24, or 72 hr. Carbonyl […] m-chloro-phenylhydrazone (CCCP) and taxol were used as positive controls for mitochondrial function and cytoskeletal stability, respectively; DMSO served as the negative control for this experiment. Cells were fixed by the direct addition of 50 uL formaldehyde in Hank's Balanced Salt Solution (HBSS) to a final concentration of 3.7%. After incubation in the fixation medium for 30 min at room temperature (293-298 K), cells were rinsed twice with HBSS and treated with cell permeabilization buffer (16 uL of 0.5% Triton X-100) for 10 min at room temperature (293-298 K) before labeling. For mitochondrial membrane potential and mitochondrial measurements, pre-fixed cells were incubated with 50 uL of MitoTracker Red CMXRos (Invitrogen) at a concentration of 250 nM for 30 min before fixation. In the remaining cases, post-fixed cells were labeled by incubation with a multiplexed mixture of primary antibodies in HBSS for 60 min at room temperature (293-298 K) to detect immunoreactivity of c-Jun (1:500), phospho-histone H3 (1:100), phospho-histone H2A.x (1:200), p53 (1:400), alpha-tubulin (1:200) and Hoechst 33342 (2 ug/mL). Cells were labeled for multiplexed imaging on two separate plates: a) Hoechst 33342, MitoTracker Red, phospho-histone H3, and alpha-tubulin, and b) Hoechst 33342, phospho-histone H2A.x, and c-Jun. A final rinse with HBSS (50 uL) was performed before analysis. The primary and secondary antibodies for the proteins were phospho-histone H3 (rabbit anti-phospho-histone H3 and FITC-donkey anti-rabbit IgG), phospho-histone H2A.x (mouse anti-phospho-histone H2A.x and FITC-donkey anti-mouse IgG), c-Jun (rabbit anti-phospho-c-Jun and Cy3-donkey anti-rabbit IgG), p53 (sheep anti-p53 and Cy5-donkey anti-sheep IgG), alpha-tubulin (mouse anti-alpha-tubulin and Cy5-donkey anti-mouse IgG). These antibodies are available as the CellCiphr HepG2 assay kit (Millipore).Digital images of each well were captured using a Cellomics ArrayScan VTI (Thermo Scientific Cellomics) (0.8 NA objective, 0.63x optical coupler, and XF-93 filter set) at 20x magnification. The images were acquired using the autofocus feature of the ArrayScan instrument, which entails the following steps. First, the camera focuses on channel 1 (Hoechst 33342), where nuclei are identified. Second, a Z offset of 1 um is used for capturing mitochondria (MitoTracker Red). […]
With `CC(C)(C)c1ccc(O)cc1`, the compound was called inactive. In the case of `O=[N+]([O-])c1ccc(Cl)c(Cl)c1`, the call was inactive. Regarding `CCCCc1ccccc1`, the call was inactive. Still for that read-out and setting: the value for `CC(C)(C)OOC(C)(C)C` was “inactive”.

For `Cc1ccc(O)cc1C`, the compound was classed as inactive. Take `CCOc1ccc(C(C)(C)COCc2cccc(Oc3ccccc3)c2)cc1`: the compound was called inactive. The same measure, in the same setting: next, `c1cc2c3c(cccc3c1)CC2`: “inactive”; `CCCCCCCc1ccc(O)cc1`: “inactive”; `ClC(Cl)c1ccccc1`: “inactive”. As to `CCC(C)(C)c1ccc(O)cc1`, the AC50 (as a rule, the concentration giving half of the maximal activity seen) is 109 µM (active). For `CCOC(=O)c1ccccc1C(=O)OCC`, the result was inactive. Same read-out and setting: next, `O=C(O)C(Cl)Cl`: “inactive”; `Cc1ccc([N+](=O)[O-])cc1C`: “inactive”. As to `OCC1CO1` (stereo not given), the outcome was inactive.

As for `CCOP(=S)(Oc1ccc([N+](=O)[O-])cc1)c1ccccc1` (stereo not given), the AC50 is 41.1 µM (active). On to `CCN(CC)c1ccccc1`, for which the call was inactive. The same measure, in the same setting: the value for `CN(C)C(=O)Cl` was “inactive”; that for `Nc1ccc(Cl)cc1` was “inactive”; that for `c1nc[nH]n1` was “inactive”. On to `O=[N+]([O-])c1ccccc1`, for which the result was inactive. On the same count and under the same terms, next, `CCCCN(CCCC)N=O`: “inactive”.

As to `c1ccc2c(c1)Nc1ccccc1S2`, the call was inactive. For the compound `Cc1ccc(N)cc1N`, the call was inactive. For `ClC1=C(Cl)C2(Cl)C3C(Cl)C(Cl)CC3C1(Cl)C2(Cl)Cl` (stereo not given), the AC50 is 69.4 µM (active). For `CCNc1nc(Cl)nc(NC(C)(C)C)n1`, the call was inactive. Take `CCOS(=O)(=O)OCC`: the call was inactive. For the compound `COCCOCCO`, the outcome was inactive.

As to `[N-]=[N+]=[N-]`, the compound was called inactive. Still for that read-out and setting: next, `c1ccc(OP(Oc2ccccc2)Oc2ccccc2)cc1`: “inactive”; `O=C(O)C1C(C(=O)O)C2(Cl)C(Cl)=C(Cl)C1(Cl)C2(Cl)Cl` (stereo not given): “inactive”. `CCCN(CCC)c1c([N+](=O)[O-])cc(C(C)C)cc1[N+](=O)[O-]`: the AC50 is 32.6 µM (active). For `ClC(Cl)(Cl)c1ccccc1`, the result was inactive. Still for that read-out and setting: the value for `CCOP(=S)(OCC)SCSCC` was “inactive”. As for `O=P(Oc1ccccc1)(Oc1ccccc1)Oc1ccccc1`, the AC50 is 63.2 µM (active). With `Nc1ccc2ccccc2c1`, the compound was classed as inactive. For `Nc1cc2c3c(c1)C(c1ccccc1)=N[C@@H](NC(=O)c1cccnc1)C(=O)N3CC2`, the compound was classed as inactive. As to `CSC(C)(C)C=NO`, the compound was classed as inactive. Regarding `O=P1(N(CCCl)CCCl)NCCCO1` (stereo not given), the result was inactive. With `CC(Cc1ccc(OCC(=O)O)cc1)NCC(O)c1csc(C(F)(F)F)n1` (stereo not given), the compound was called inactive. Turning to `CCC1(c2ccccc2)C(=O)N=C(O)NC1=O` (stereo not given), the compound was called inactive.
